Screens deposited in PubChem BioAssay by National Center for Advancing Translational Sciences (NCATS).
Only some compounds are listed: those with a hit (about 11% of all), similar ones and a draw of the others.
RORg inh: inhibitors of mouse ROR gamma transcriptional activity | Potency, µM (titrated, usually from 53.6 µM), without a hit: top-dose activity change, negative = inhibition, hits mostly inhibitors | P51450 | Drosophila S2 Gal4-RORgamma UAS-luciferase reporter, 20 h | actives 5.4% (n = 310,000); further: potency means the concentration at half of the fitted maximal effect; on the % scale 0 is the no-effect control and ±100 the full control effect; nearly all actives have a fitted effect of over 60% in size
Target sequence (P51450 whole entry, looked up, the tested form may be a part): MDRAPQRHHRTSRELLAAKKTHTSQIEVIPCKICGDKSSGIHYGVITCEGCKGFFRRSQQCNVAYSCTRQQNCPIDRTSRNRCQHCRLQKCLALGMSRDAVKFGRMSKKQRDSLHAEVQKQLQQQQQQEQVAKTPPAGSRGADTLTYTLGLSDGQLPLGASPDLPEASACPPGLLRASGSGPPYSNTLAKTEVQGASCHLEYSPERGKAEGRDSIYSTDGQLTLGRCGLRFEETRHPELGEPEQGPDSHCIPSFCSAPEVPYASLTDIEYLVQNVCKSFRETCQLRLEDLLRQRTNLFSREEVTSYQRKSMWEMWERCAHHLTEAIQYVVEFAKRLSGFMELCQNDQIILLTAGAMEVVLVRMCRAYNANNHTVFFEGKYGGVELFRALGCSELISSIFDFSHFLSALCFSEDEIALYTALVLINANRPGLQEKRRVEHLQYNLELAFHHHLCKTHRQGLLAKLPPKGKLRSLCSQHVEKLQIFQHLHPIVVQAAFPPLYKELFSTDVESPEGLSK
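Luminescence from a UAS-regulated Photinus luciferase reporter in stably transfected Drosophila Schneider cells is measured; decreased signal marks ROR gamma inhibition. Fusion expression is induced by 700 uM copper sulfate for 20 hr.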
MCF10A rereplic: induces DNA re-replication in MCF 10a normal breast cells; MCF 10A DNA re-replication, Hoechst nuclear intensity, 48 h; Potency, µM (titrated, usually from 46.1 µM), without a hit: top-dose activity, positive = re-replication, hits mostly activators; actives 2.9% (n = 350,000); further: potency means the concentration at half of the fitted maximal effect; % of control where 0% means no effect; nearly all actives have a fitted effect of over 50% in size
Gal4-VP16 FLuc: Gal4-VP16 reporter inhibition counter-screen. Drosophila S2 Gal4-VP16 UAS-luciferase, luminescence, 20 h. Potency, µM (titrated, usually from 53.6 µM), inactives show at the top dose activity, negative = inhibition, usual class: inhibitors. actives 3.5% (n = 310,000);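 further: Gal4-VP16 expression switched on by copper sulfate through the metallothionein promoter; potency means the concentration at half of the fitted maximal effect; on the % scale 0 is the no-effect control and ±100 the full control effect; nearly all actives have a fitted effect of over 50% in size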
IL-1B inflam inh: inhibitors of inflammasome signaling (IL-1 beta secretion). THP-1 LPS/ATP IL-1B secretion, AlphaLISA, 16 h; active compounds read low. activity change, % at 57.5 µM. actives 4.7% (n = 360,000). AID 743279; in the data active means activity change below about -50%; inconclusive means mostly about -30% to -49%; further: on the % scale 0 is the no-effect control and ±100 the full control effect
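THP-1 cells pretreated 1 hr with compounds (up to 57.5 uM final), then stimulated with LPS (250 ng/mL final) plus ATP (1.25 mM final); secreted IL-1B measured by AlphaLISA after 16 hr, decreased signal indicating inhibition.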
SW480 rerep: induces DNA re-replication in SW480 colon adenocarcinoma cells; SW480 DNA re-replication, Hoechst DNA content imaging, 48 h; Potency, µM (highest dose often 46.1 µM), without a hit: at the top dose re-replication activation, hits mostly activators; actives 1.8% (n = 340,000); further: potency means the concentration at half of the fitted maximal effect; % of control where 0% means no effect; nearly all actives have a fitted effect of over 55% in size
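Compounds, transferred as 23 nL by pin tool, were incubated with cells for 48 hr; DNA content per nucleus was then quantified by Hoechst staining and fluorescence plate imaging.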
* = called active by the depositor; i = inactive; u = inconclusive; x = no result shown; [ ] = dose if it differs, or a comment. Unless noted, the call rests on the fitted dose curve; in most records, active means well fitted curve in the direction sought with a large enough effect; inconclusive means small, poorly fitted or top-dose-only effect, or another doubt; inactive means no such curve, though single readings can be large; an effect the other way counts as inactive or inconclusive.

SMILES	RORg inh	MCF10A rereplic	Gal4-VP16 FLuc	IL-1B inflam inh	SW480 rerep
Cc1cn([C@H]2C[C@H](O)[C@@H](CNCc3cccc(OC4CCCC4)c3)O2)c(=O)[nH]c1=O	x	x	x	10	x
Cc1ccc(OCC(=O)NCCc2nc3ccccc3[nH]2)c(C)c1	1%	0%	-6%	-2	-7%
Cc1ccc(CNC(=O)CNC(=S)N(Cc2ccccc2)Cc2ccccc2F)cc1	-31%	u	-7%	-69*	15%
COc1ccc(C(=O)Nc2ccc3c4c(cccc24)CC3)cc1	21%	8%	15%	-5	7%
O=C(NCC1CCCO1)c1nn2c(C(F)(F)F)cc(-c3cc(Br)cs3)nc2c1Br (configuration not stated)	-4%	15µM*	-2%	7	5.8µM*
CC(C)N=c1scc(-c2ccco2)n1/N=C/c1ccc(O)c(O)c1	1.4µM*	u	16µM*	-13	3%
CCN(Cc1nc2ccccc2c(=O)[nH]1)Cc1nc2ccsc2c(=O)[nH]1	0.45µM*	0%	1µM*	59	u
CCCCN(CC)CCNC(=O)c1cc2c(=O)n(C)c3ccccc3c2n1C	-2%	u	0%	-80*	u
CCc1ccc(NC(=O)CCCN2C(=S)NC(C)(C)CC2C)cc1 (configuration not stated)	4.5µM*	9%	u	3	-3%
NC[C@@H]1O[C@@H](O[C@H]2[C@H](O)[C@@H](O[C@@H]3O[C@@H](CO)[C@H](O)[C@@H](N)[C@@H]3O)[C@H](N)C[C@@H]2N)[C@@H](O)[C@H](O)[C@H]1O	-12%	x	-10%	x	x
O=C(NCC1CCN(Cc2cccc(Cl)c2)CC1)Nc1ccccc1Cl	-2%	15%	10%	-83*	u
Cc1ccc(CO)cc1	1%	x	-7%	x	x
Oc1ccc(N=Cc2ccc(O)c(O)c2)cc1	4.5µM*	u	10µM*	-55*	u
CN(Cc1ccccc1)C(=O)C1CCN(S(=O)(=O)c2ccc3nc4c(c(C(=O)O)c3c2)CCCC4)CC1	12%	-1%	3%	14	-10%
Cc1cccc(CN2CCN([C@@H]3CS(=O)(=O)N[C@H]3COCc3ccccc3)CC2)c1	x	x	x	-17	x
N#CCNC(=O)C1CC(=O)N(CCc2ccc(F)cc2)C1 (configuration not stated)	-20%[1.91 µM]	u	3%	0	1%
CCn1c(=N)n(CC(O)c2ccccc2)c2ccccc21 (configuration not stated)	u	4%	-24%	-5	u
CCCN(CCC)CCNS(=O)(=O)c1ccc2c(c1)CCN2C(=O)C1CCC1	-2%	2.6µM*	-6%	-5	12µM*
O=C(Nc1nc(-c2ccc3c(c2)OCCO3)cs1)c1ccc(S(=O)(=O)N2CCCCC2)cc1	11%	2%	-11%	-79*	12%
COc1cc(OC)cc(C(=O)NC(=S)Nc2ccc3c4c(cccc24)CC3)c1	u	2%	5.6µM*	-1	2%
O=C(/C=C/c1ccc(F)cc1)c1ccc(N2CCOCC2)cc1	-17%	u	-22%	-59*	u
COc1ccc(NC(=O)N2CCCC3(CCN(C(=O)c4ccc(OC)cc4)CC3)C2)cc1	12%	x	5%	x	x
CCCCNC(=O)C[C@@H]1C[C@@]2(C(=O)OC)CCCCC=C2N(CCc2ccc(OC)c(OC)c2)C1=O	x	x	x	-13	x
CCOC(=O)c1c(C)n(-c2ccccc2)c2ccc(OCCN(C)C)cc12	-39%	25%	-5%	-80*	-3%
CC(=O)[C@@H]1[C@@H](C(=O)c2ccc(C)cc2)[C@]2(C(=O)Nc3ccccc32)[C@H]2C=Cc3cc(F)ccc3N12	u	16µM*	u	-75*	u
SMILES	RORg inh	MCF10A rereplic	Gal4-VP16 FLuc	IL-1B inflam inh	SW480 rerep
COc1ccc(C(=O)NCCSc2ccccc2)cc1	11µM*	u	u	-14	-1%
CC(C)(C)OC(=O)C[C@H]1C/C=C\C[C@H](CC(=O)NCCO)C(=O)NC[C@H](c2ccccc2)OC1=O	x	23%	x	16	-4%
CCCOc1ccc(F)cc1-c1cc(C(=O)Nc2ccc(C)c(NS(C)(=O)=O)c2)[nH]n1	x	x	x	-11	x
CC(=O)Nc1ccc(Oc2ccccc2)cc1	-2%	3%	15%	20	-15%
C=CCn1c(C)c(C(C)=O)c(N2CCCC2)nc1=S	-19%	-7%	2%	43	-5%
CCCC[C@H]1CCCO[C@@](C(=O)NCCN2CCOCC2)(C(F)(F)F)C1	7%	x	0%	x	x
COc1ccc(-c2c[n+]3c(n2-c2ccccc2)CCCCC3)cc1	u	-2%	u	u	-6%
CCOc1ccccc1N(CC(=O)NCC1CCCO1)C(=O)CCC(=O)Nc1cc(C)on1 (configuration not stated)	-37%	-4%	8%	1	-9%
CCCc1cc(-c2n[nH]c(=S)n2CC)cs1	7.1µM*	4%	11µM*	13	-2%
CCNC(=O)C1(C)CCN(C(=O)c2ccc(N(C)C)cc2)C1 (configuration not stated)	x	x	x	7	x
CC1=CCC2C(=O)N(c3nc4ccccc4n3C)C(=O)C2C1 (configuration not stated)	3.5µM*	0%	u	12	-1%
COc1ccc(/C=C/C(=O)C(C)(C)C)cc1OC	15%	-1%	-4%	u	1%
FC(F)(F)c1cc(Nc2ccccc2)nc(-c2ccccn2)n1	2µM*	u	4.5µM*	-22	-24%
CN(C)CCCN(C(=O)COc1ccccc1)c1nc2cc3c(cc2s1)OCO3	1%	6%	9%	i	-8%
CC1CCC/C(=N\NC(=S)NCc2ccccc2)C1 (configuration not stated)	11µM*	u	u	-1	0%
CC1CN(S(=O)(=O)c2ccc(C(=O)NCCCn3ccnc3)cc2)CC(C)O1 (configuration not stated)	19%	3.7µM*	-5%[10 µM]	-12	5.8µM*
Nc1cc2c(cc1C(=O)c1cccc(Br)c1)OCCO2	-12%	21µM*	4%	-23	u
O=[N+]([O-])c1cc(F)c2cccnc2c1O	1.3µM*	u	3.2µM*	30	u
O=C(CSc1nc2scc(-c3ccccc3)c2c(=O)[nH]1)N1CCOCC1	29%	0%	3%	-10	-10%
CCNC(=S)N/N=C/c1ccco1	2.2µM*	3%	3.2µM*	12	0%
O=C(NC(=S)Nc1ccccn1)c1ccc(-c2ccccc2)cc1	3.2µM*	u	4µM*	-29	27%
O=C(CSC(=S)N1CCOCC1)c1cc2ccccc2oc1=O	u	19%	-8%	51	u
O=C(NC1CCCCC1)C(C1CC1)n1c(=O)c(-c2ccccc2)nc2ccccc21 (configuration not stated)	x	x	x	-10	x
